The source made the active and inactive calls.

This experiment in a line: resazurin metabolic signal in A549 cells – cell-based, resazurin fluorescence, 24 h, PK04 Diversity Set, profiling panel (AID 1171). Also: test concentration not given here. The following applies: A549 viability, higher = more signal, called active from +8 up or from −8 down. On the technique in general: Resazurin is reduced to fluorescent resorufin, in cell work by metabolically active cells.
As for `[N-]=[N+]=NCc1ccccc1C[C@@]1(C(=O)N2CCCCC2)N=C(c2ccc(OCCCO)cc2)O[C@@H]1c1ccccc1`, the z-score was -0.949 (inactive). For `O=C1O[C@@H](c2ccccc2)[C@@H](c2ccccc2)N2[C@@H](c3ccc(OCCO)cc3)[C@]3(C(=O)Nc4ccccc43)[C@@H](C(=O)O)[C@H]12` the value was 0.225 (inactive). For the compound `CC(CO)N1C(=O)[C@@H]2[C@H]3C(=O)OCC=C[C@H]3OC23C=CCN(C(C)(C)C)C(=O)[C@@H]13` (stereo partly specified), the z-score is -0.289 (inactive). `CN1C(=O)C2C=CC(C(O)c3cccc4ccccc34)N(N3CCCCC3)C2C1=O` (stereo unspecified): the z-score is 0.294 (inactive). For `CN(C)C(=O)[C@]1(CCS(=O)(=O)c2ccccc2)N=C(c2ccc(OCCCO)cc2)O[C@@H]1c1ccccc1N=[N+]=[N-]` the value was -0.859 (inactive). As to `COC(=O)[C@@]1(Cc2ccc(F)cc2)[C@H]2c3cc(C(=O)N4CCCC4)n(CCc4ccc(O)c(O)c4)c3C[C@H]2CN1C(=O)c1ccccc1`, the z-score is 0.0195 (inactive).

Take `CN(C)CCCNC(=O)[C@@]1(c2ccc([N+](=O)[O-])cc2)CC(=O)N(CC23CC4CC(CC(C4)C2)C3)[C@@H]1c1ccc(CO)cc1I`: the z-score was -7.13 (inactive). The figure for `Cc1cc(C)c(C(O)C2C=CC3C(=O)NC(=O)C3N2Nc2ccc(Cl)cc2Cl)c(C)c1` (stereo unspecified) is -1.59 (inactive); for `COCCOC(=O)N1C(=O)[C@@]2(c3cc(C#CC4=CCCCC4)ccc31)[C@H](c1ccc(OCCO)cc1)N1[C@H](c3ccccc3)[C@H](c3ccccc3)OC(=O)[C@H]1[C@@H]2C(=O)N1CCN(c2ncccn2)CC1` it is 0.468 (inactive); for `C=CCC(OC(C)=O)[C@@H]1[C@@H](N(Cc2ccc(-c3ccccc3)cc2)C(=O)Cc2ccc(F)cc2)c2cc(OCCCO)ccc2N1C(=O)Cc1ccc(OC)cc1` (stereo partly specified) it is 0.084 (inactive). The figure for `COC(=O)[C@@]1(Cc2ccc(OC)cc2)[C@H]2c3cc(C(=O)N(C)C)n(C[C@H](O)CO)c3C[C@H]2CN1C(=O)c1ccccc1` is -0.816 (inactive); for `Cn1cccc1C(O)C1C=CC2C(=O)NC(=O)C2N1Nc1ccc(Cl)cc1Cl` (stereo unspecified) it is -0.299 (inactive); for `COc1ccc([Si](C)(C)[C@@H]2[C@@H](CC(=O)N(CCO)Cc3ccccc3)O[C@]3(C(=O)N(Cc4cccc(N5C(=O)c6cccc7cccc5c67)c4)c4ccccc43)[C@H]2C)cc1` it is -0.999 (inactive). For `Cc1ccc(S[C@]2(C(=O)NCC(F)(F)F)CC(=O)N(Cc3ccccc3C(F)(F)F)[C@@H]2c2ccc(CO)cc2I)cc1` the value was 0.328 (inactive); for `CCOc1cc(C(O)C2C=CC3C(=O)N(c4ccccc4)C(=O)C3N2Nc2ccc(C#N)cc2)ccc1O` (stereo unspecified), -0.883 (inactive). `COCCOC(=O)N1C(=O)[C@@]2(c3ccccc31)[C@H](C(=O)N1CCN(c3ncccn3)CC1)[C@H]1C(=O)O[C@H](c3ccccc3)[C@H](c3ccccc3)N1[C@@H]2c1ccc(O)cc1`: the z-score is 1.19 (inactive).

Consider `CCCC[C@@H]1C[C@H]1[C@@H](NC(=O)c1cccs1)c1ccc(C(F)(F)F)cc1`, for which the z-score is 0.724 (inactive). Take `COC(=O)c1ccc([C@H](NC(=O)c2ccco2)[C@]2(C)C[C@H]2C2CCCCC2)cc1`: the z-score is -2.55 (inactive).

As to `O[C@@H](Cc1ccccc1)[C@@H](/C=C/C1CC1)N(CC#Cc1ccccc1)Cc1cccc(Cl)c1`, the z-score was 2.89 (inactive).

As for `N#Cc1ccc(C(O)C2C=CC3C(=O)N(c4ccccc4)C(=O)C3N2Nc2ccccc2)cc1` (stereo unspecified), the z-score is -1 (inactive). For `CC(C)N1C(=O)c2ccccc2[C@@H](C(=O)NC2CC2)[C@@H]1c1ccc(CO)cc1` the value was 0.743 (inactive); for `COC(=O)c1nc2oc1CC[C@@H](CO)NC(=O)N(C)Cc1cnnn1C[C@H](Cc1ccccc1)NC2=O`, 0.634 (inactive); for `C=CCNC(=O)[C@@H]1[C@H]2C(=O)O[C@H](c3ccccc3)[C@H](c3ccccc3)N2[C@H](c2ccc(O)cc2)[C@@]12C(=O)N(C(=O)OCCOC)c1ccc(C#CC3(O)CCCCCC3)cc12`, 0.395 (inactive). `O=C1C=C(c2ccccc2)C(=O)c2ccc([C@H]3Oc4ccccc4S(=O)(=O)N4CCC[C@@H]34)cc21`: the z-score is -0.602 (inactive).

Consider `C=C(COC)/C(=C/C[C@H](OC(C)=O)c1ccc(OCCO)cc1)c1cc(C(=O)OC)ccc1OC`, for which the z-score was 1.47 (inactive). With `CC(C)[Si](C#C[Si](C(C)C)(C(C)C)C(C)C)(O[C@H](C)c1cn([C@H](CO)Cc2ccccc2)nn1)C(C)C`, the z-score is 0.637 (inactive).

For the origin of these results see PubChem BioAssay.
